Holding throughout (test): protein-binding microarray (PBM); PBM: ~300 nM protein, 6 mM HEPES pH 7.8, 80 mM KCl, 0.5 mM EDTA, 0.5 mM EGTA, 6% glycerol, 35 ng/ul poly-dIdC, 1% milk, 1 h, room temperature; Ap Aiptasia and Nv Nematostella (sea anemones) / Co Capsaspora / Aq Amphimedon (sponge) / Dm Drosophila / Hu human; RHD is the Rel homology domain; high values mean tight binding
Conditions in all cases: dsDNA, one strand shown

Assay [1] concerns the target T1, GST-Ap-NF-kB RHD (Exaiptasia pallida (Aiptasia), UniProt A0A913YAJ5 2-422).
T1 sequence: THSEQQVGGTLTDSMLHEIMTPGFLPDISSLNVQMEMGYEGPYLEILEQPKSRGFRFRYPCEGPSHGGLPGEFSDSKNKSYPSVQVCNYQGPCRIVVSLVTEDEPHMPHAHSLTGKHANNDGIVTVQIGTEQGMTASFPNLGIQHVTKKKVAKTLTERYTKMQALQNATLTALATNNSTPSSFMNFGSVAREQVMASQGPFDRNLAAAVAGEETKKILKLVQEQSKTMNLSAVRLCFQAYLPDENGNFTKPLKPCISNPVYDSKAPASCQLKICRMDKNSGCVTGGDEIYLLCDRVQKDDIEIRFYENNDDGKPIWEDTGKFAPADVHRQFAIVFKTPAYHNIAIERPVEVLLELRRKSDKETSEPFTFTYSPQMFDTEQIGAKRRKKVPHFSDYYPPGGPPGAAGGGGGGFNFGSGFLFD

For assay [2], the target named is T2, GST-Nv-NF-kB (Cys allele) (Nematostella vectensis, UniProt E5G601 2-411).
T2 sequence: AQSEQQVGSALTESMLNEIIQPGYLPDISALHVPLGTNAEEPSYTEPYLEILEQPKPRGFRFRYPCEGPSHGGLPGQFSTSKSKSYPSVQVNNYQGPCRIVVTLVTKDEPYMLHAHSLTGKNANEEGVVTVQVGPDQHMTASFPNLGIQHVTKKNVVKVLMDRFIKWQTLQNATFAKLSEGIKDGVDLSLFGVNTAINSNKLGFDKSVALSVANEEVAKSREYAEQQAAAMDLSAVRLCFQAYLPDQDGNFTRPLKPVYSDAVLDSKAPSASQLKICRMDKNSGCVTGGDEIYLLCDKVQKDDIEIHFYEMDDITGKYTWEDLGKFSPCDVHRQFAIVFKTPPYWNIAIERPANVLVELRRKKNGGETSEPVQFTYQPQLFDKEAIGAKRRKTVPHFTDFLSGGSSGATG

Assay [3] addresses T3, GST-Co-NF-kB (Capsaspora owczarzaki, UniProt F1ARL5 200-546).
T3 sequence: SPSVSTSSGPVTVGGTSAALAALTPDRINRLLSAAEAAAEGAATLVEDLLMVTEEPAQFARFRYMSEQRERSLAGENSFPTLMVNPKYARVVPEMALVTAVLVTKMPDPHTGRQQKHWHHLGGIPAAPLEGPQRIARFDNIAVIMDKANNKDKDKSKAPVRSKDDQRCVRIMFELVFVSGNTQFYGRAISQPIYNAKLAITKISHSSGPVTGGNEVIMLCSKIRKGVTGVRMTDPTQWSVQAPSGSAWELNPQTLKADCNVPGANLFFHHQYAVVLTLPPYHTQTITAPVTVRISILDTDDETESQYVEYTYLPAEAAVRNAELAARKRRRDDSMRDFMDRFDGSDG

Assay [4] addresses T4, GST-Dm-Relish (Drosophila melanogaster, UniProt Q94527 99-473).
T4 sequence: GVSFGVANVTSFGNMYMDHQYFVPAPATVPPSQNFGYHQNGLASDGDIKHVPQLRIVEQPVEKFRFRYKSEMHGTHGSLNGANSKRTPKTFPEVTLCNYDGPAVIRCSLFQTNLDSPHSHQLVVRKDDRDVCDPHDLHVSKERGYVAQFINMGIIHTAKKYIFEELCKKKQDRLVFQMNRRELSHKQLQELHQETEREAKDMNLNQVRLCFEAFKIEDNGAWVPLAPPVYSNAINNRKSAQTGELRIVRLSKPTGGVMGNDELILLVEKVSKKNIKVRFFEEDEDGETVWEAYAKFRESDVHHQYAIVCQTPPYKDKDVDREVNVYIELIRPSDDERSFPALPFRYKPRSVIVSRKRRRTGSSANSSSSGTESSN

Assay [5] addresses T5, GST-Aq-NF-kB (Amphimedon queenslandica, UniProt A9Y5G7 2-389).
T5 sequence: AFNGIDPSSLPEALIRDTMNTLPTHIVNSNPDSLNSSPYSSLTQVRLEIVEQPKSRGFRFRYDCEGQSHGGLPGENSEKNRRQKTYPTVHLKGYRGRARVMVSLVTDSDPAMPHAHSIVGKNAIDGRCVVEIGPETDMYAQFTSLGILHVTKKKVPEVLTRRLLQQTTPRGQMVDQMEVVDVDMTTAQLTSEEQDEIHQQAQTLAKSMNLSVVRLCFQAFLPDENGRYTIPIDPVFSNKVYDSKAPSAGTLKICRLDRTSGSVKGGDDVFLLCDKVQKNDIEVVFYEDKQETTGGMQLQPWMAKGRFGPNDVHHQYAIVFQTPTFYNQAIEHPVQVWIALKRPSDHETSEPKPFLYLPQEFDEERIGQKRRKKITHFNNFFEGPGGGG

In the case of “CCGATTAACATCATCCGGGAAAATGATGTTAATCGGGTCTTGATTCGCTTGACGCTGCTG”, the binding signal in assay [1] was determined as 2.01 z-score; in assay [2] it was 3.79 z-score; in assay [3], 4.53 z-score; in assay [4] it was 1.58 z-score; in assay [5] it was 2.54 z-score.

As for “CCGATTAACATCACGTAAACCCCTGATGTTAATCGGGTCTTGATTCGCTTGACGCTGCTG”, the binding signal was 3.55 z-score in assay [1]; 2.68 z-score in assay [2]; 1.08 z-score in assay [3]; 6.43 z-score in assay [4]; 3.41 z-score in assay [5].

In the case of “CCGATTAACATCACAAACTTCCCTGATGTTAATCGGGTCTTGATTCGCTTGACGCTGCTG”, the binding signal came to 3.81 z-score in assay [1]; 4.26 z-score in assay [2]; 2.51 z-score in assay [3]; 3.48 z-score in assay [4]; 4.68 z-score in assay [5].

On to “CCGATTAACATCAGGAACACCCCTGATGTTAATCGGGTCTTGATTCGCTTGACGCTGCTG”, for which the binding signal stood at 3.14 z-score in assay [1]; 1.33 z-score in assay [2]; 1.86 z-score in assay [3]; 3.5 z-score in assay [4]; 4.23 z-score in assay [5].

Turning to “CCGATTAACATCAAGCAACCCCCTGATGTTAATCGGGTCTTGATTCGCTTGACGCTGCTG”, the binding signal in assay [1] worked out at 5.23 z-score; in assay [2] it was 3.34 z-score; in assay [3], 2.21 z-score; in assay [4], 5.19 z-score; in assay [5], 4.14 z-score.

With “CCGATTAACATCAGGGGCACCCCTGATGTTAATCGGGTCTTGATTCGCTTGACGCTGCTG”, the binding signal in assay [1] was determined as 5.17 z-score; in assay [2], 3.94 z-score; in assay [3], 2.5 z-score; in assay [4], 7.23 z-score; in assay [5], 7.19 z-score.

“CCGATTAACATCATCCCCGTGTCTGATGTTAATCGGGTCTTGATTCGCTTGACGCTGCTG”: the binding signal in assay [1] came out at 2.75 z-score; in assay [2], 3.34 z-score; in assay [3], 4.49 z-score; in assay [4], 2.12 z-score; in assay [5], 3.87 z-score.

For the sequence “CCGATTAACATCAAAAATCCCGATGATGTTAATCGGGTCTTGATTCGCTTGACGCTGCTG”, the binding signal in assay [1] amounted to 3.79 z-score; in assay [2], 3.94 z-score; in assay [3], 1.91 z-score; in assay [4] it was 6.2 z-score; in assay [5], 4.05 z-score.

Regarding “CCGATTAACATCAGGCCTCCCCCTGATGTTAATCGGGTCTTGATTCGCTTGACGCTGCTG”, the binding signal in assay [1] is 4.86 z-score; in assay [2], 4.22 z-score; in assay [3], 4.14 z-score; in assay [4], 6 z-score; in assay [5], 6.6 z-score.

Turning to “CCGATTAACATCAGGTATTCCCATGATGTTAATCGGGTCTTGATTCGCTTGACGCTGCTG”, the binding signal in assay [1] came to 3.43 z-score; in assay [2], 2.67 z-score; in assay [3], 2.14 z-score; in assay [4], 7.54 z-score; in assay [5], 4.66 z-score.

For “CCGATTAACATCAAAAATCCCATTGATGTTAATCGGGTCTTGATTCGCTTGACGCTGCTG”, the binding signal in assay [1] was 3.2 z-score; in assay [2], 3.67 z-score; in assay [3], 1.08 z-score; in assay [4] it was 7.97 z-score; in assay [5], 3.96 z-score.

As for “CCGATTAACATCAGGGGCGGGAATGATGTTAATCGGGTCTTGATTCGCTTGACGCTGCTG”, the binding signal in assay [1] was found to be 2.87 z-score; in assay [2], 3.85 z-score; in assay [3] it was 3.85 z-score; in assay [4], 2.49 z-score; in assay [5], 4.18 z-score.

Regarding “CCGATTAACATCAAGGGAAACCCTGATGTTAATCGGGTCTTGATTCGCTTGACGCTGCTG”, the binding signal in assay [1] is 4.71 z-score; in assay [2] it was 5.3 z-score; in assay [3], 2.82 z-score; in assay [4], 7.64 z-score; in assay [5], 5.8 z-score.

With “CCGATTAACATCAGGGGACACCCTGATGTTAATCGGGTCTTGATTCGCTTGACGCTGCTG”, the binding signal was 5.89 z-score in assay [1]; 4.47 z-score in assay [2]; 3.91 z-score in assay [3]; 7.15 z-score in assay [4]; 6.52 z-score in assay [5].

(Values after PMC5700166.)
